{"source": "PubChem BioAssay (Tox21)", "note": "Results filed as inconclusive are left out. Active and inactive are the calls of the source. Unless noted, calls come from the whole dose curve; as a rule, active = well fitted curve in the direction sought with a large enough effect in the repeat runs; inconclusive = weak or mixed curves; inactive = no such curve, though single readings can be large; an effect the other way counts as inactive or inconclusive. % is set by controls: 0 for no effect and ±100 for the full control effect."}
{"test_system": "not listed separately", "test": "qHTS assay to identify small molecule antagonists of the estrogen related receptor (ERR) signaling pathway - cell viability counter screen (AID 1224818)", "details": "ERR reporter cell line viability counter screen; series mostly up to 46.1 µM; viability change, negative = cytotoxic: at the top concentration", "in_short": "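Cytotoxicity check run alongside the ERR antagonist screen: cells exposed to test compounds 17.5 h at 37 C, viability taken as CellTiter-Fluor fluorescence intensity.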"}
{"smiles": "CN1C(=O)c2ccccc2C1=O", "viability change, negative = cytotoxic": "-1.3% [at 92.2 µM] (inactive)"}
{"smiles": "O=C(CCc1ccc(O)cc1)c1c(O)cc(O)cc1O", "viability change, negative = cytotoxic": "-13.7% (inactive)"}
{"smiles": "O=C(O)CCc1nc(-c2ccccc2)c(-c2ccccc2)o1", "viability change, negative = cytotoxic": "11% (inactive)"}
{"smiles": "COc1ccccc1N1CCN(CC(O)COc2cccc3ccccc23)CC1", "note": "(configuration not stated)", "viability change, negative = cytotoxic": "-18.8% (inactive)"}
{"smiles": "C[C@H]1c2cccc(O)c2C(O)=C2C(=O)[C@]3(O)C(O)=C(C(N)=O)C(=O)[C@@H](N(C)C)[C@@H]3[C@@H](O)[C@@H]21", "viability change, negative = cytotoxic": "15.6% (inactive)"}
{"smiles": "Cc1ccc(Cl)c(Nc2ccccc2C(=O)O)c1Cl", "viability change, negative = cytotoxic": "-2.18% (inactive)"}
{"test_system": "not listed separately", "test": "qHTS assay to identify small molecule antagonists of the estrogen related receptor (ERR) signaling pathway (AID 1224819;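 note: luminescence from an ERR-driven luciferase reporter measured with One-Glo reagent; nearly all actives have a fitted effect of over 50% in size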)", "details": "ERR reporter cell line, luciferase inhibition; series mostly up to 46.1 µM; activity change, negative = inhibition: at the top concentration", "in_short": "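ERR reporter cells were plated at 2,000 cells/well and left 6 h at 37 C/5% CO2 before pin-tool transfer of compounds in DMSO. After 18 h at 37 C, One-Glo was added and luminescence was read 30 min later at room temperature.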"}
{"smiles": "CN1C(=O)c2ccccc2C1=O", "activity change, negative = inhibition": "0.237% [at 92.2 µM] (inactive)"}
{"smiles": "O=C(CCc1ccc(O)cc1)c1c(O)cc(O)cc1O", "activity change, negative = inhibition": "-0.321% (inactive)"}
{"smiles": "O=C(O)CCc1nc(-c2ccccc2)c(-c2ccccc2)o1", "activity change, negative = inhibition": "9.49% (inactive)"}
{"test_system": "not listed separately", "test": "qHTS assay to identify small molecule agonists of the estrogen related receptor (ERR) signaling pathway (AID 1224820)", "details": "ERR reporter cell line, luciferase agonist mode; series mostly up to 46.1 µM; activation: at the top concentration", "in_short": "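Luminescence readout (One-Glo, 30 min RT) from NTP-supplied ERR cell line exposed to compounds for 18 h at 37 C. Cells seeded 2,000 per well and pre-incubated 6 h before pin-tool compound transfer.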"}
{"smiles": "CN1C(=O)c2ccccc2C1=O", "activation": "2.26% [at 92.2 µM] (inactive)"}
{"smiles": "O=C(CCc1ccc(O)cc1)c1c(O)cc(O)cc1O", "activation": "7.72% (inactive)"}
{"smiles": "O=C(O)CCc1nc(-c2ccccc2)c(-c2ccccc2)o1", "activation": "12.8% (inactive)"}
{"smiles": "C[C@H]1c2cccc(O)c2C(O)=C2C(=O)[C@]3(O)C(O)=C(C(N)=O)C(=O)[C@@H](N(C)C)[C@@H]3[C@@H](O)[C@@H]21", "activation": "-58.4% (inactive)"}
{"test_system": "estrogen-related receptor alpha (ERRalpha) with PGC-1alpha coactivator, human", "test": "qHTS assay to identify small molecule antagonists of the estrogen related receptor signaling pathway with the pleiotropic PPARgamma coactivator (PGC) (AID 1224821; calls by dose curve;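 note: lower luminescence signal means antagonism of PGC/ERR signalling; nearly all actives have a fitted effect of over 50% in size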)", "details": "ERR/PGC reporter cell line, luciferase, antagonist mode; series mostly up to 46.1 µM; activity change, negative = inhibition: at the top concentration", "in_short": "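PGC/ERR reporter cells; 6 h pre-incubation 37 C/5% CO2; pin-tool compound in DMSO, 18 h 37 C; One-Glo added, 30 min RT; luminescence read. qHTS antagonist mode.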"}
{"smiles": "CN1C(=O)c2ccccc2C1=O", "activity change, negative = inhibition": "-0.949% [at 92.2 µM] (inactive)"}
{"smiles": "O=C(CCc1ccc(O)cc1)c1c(O)cc(O)cc1O", "activity change, negative = inhibition": "15.6% (inactive)"}
{"smiles": "O=C(O)CCc1nc(-c2ccccc2)c(-c2ccccc2)o1", "activity change, negative = inhibition": "-10.4% (inactive)"}
{"test_system": "not listed separately", "test": "qHTS assay to identify small molecule antagonists of the estrogen related receptor signaling pathway with the pleiotropic PPARgamma coactivator (PGC) cell viability counter screen (AID 1224822;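 note: viability read after 17.5 h compound exposure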)", "details": "ERR/PGC reporter cell line viability counter screen; series mostly up to 46.1 µM; viability change, negative = cytotoxic: at the top concentration", "in_short": "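Viable cell signal (CellTiter-Fluor, 30 min, 37 C/5% CO2) was measured in PGC/ERR cells after a 17.5 h compound incubation.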"}
{"smiles": "CN1C(=O)c2ccccc2C1=O", "viability change, negative = cytotoxic": "10.7% [at 92.2 µM] (inactive)"}
{"smiles": "O=C(CCc1ccc(O)cc1)c1c(O)cc(O)cc1O", "viability change, negative = cytotoxic": "-7.63% (inactive)"}
{"smiles": "O=C(O)CCc1nc(-c2ccccc2)c(-c2ccccc2)o1", "viability change, negative = cytotoxic": "3.87% (inactive)"}
{"smiles": "COc1ccccc1N1CCN(CC(O)COc2cccc3ccccc23)CC1", "note": "(configuration not stated)", "viability change, negative = cytotoxic": "-16.6% (inactive)"}
{"smiles": "C[C@H]1c2cccc(O)c2C(O)=C2C(=O)[C@]3(O)C(O)=C(C(N)=O)C(=O)[C@@H](N(C)C)[C@@H]3[C@@H](O)[C@@H]21", "viability change, negative = cytotoxic": "8.6% (inactive)"}
{"smiles": "Cc1ccc(Cl)c(Nc2ccccc2C(=O)O)c1Cl", "viability change, negative = cytotoxic": "6.34% (inactive)"}
